Most compounds without a hit are left out; they make up all but 7% or so of the library.
ADAM17 inh: ADAM17 inhibition, QFRET primary screen | recombinant ADAM17, EDANS/DABCYL FRET peptide cleavage | inhibition, % at 6.95 µM | actives 0.83% (n = 370,000) | AID 720648;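 active = inhibition above the mean of compounds lying between control limits plus 3 SD, set per campaign, cut at about 8.5% in these data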;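 note: 0% = DMSO-only wells as the low control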
rCAG binder: molecules binding r(CAG) RNA repeats | r(CAG) RNA repeat, TO-PRO-1 dye displacement fluorescence | inhibition, % at 3 µM | actives 1.3% (n = 370,000) | AID 651821;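 active = inhibition above the plate cutoff, the mean of all test compounds on that plate plus 3 SD, cut at about 35% in these data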;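 note: 0% = DMSO alone and 100% = 100 µM mitoxantrone as full dye displacement; higher means more dye released from RNA so lower well fluorescence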
GRIN3A LBD mod: modulates the human NR3A ligand-binding domain | actives 2.5% (n = 340,000) | AID 1259313 | NR3A LBD differential scanning fluorimetry, Tm shift; 0% = protein alone, 100% = glycine-bound protein | Tm shift relative to glycine control, % at 25 µM;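 active = melting temperature shift of at least 10% of the positive control shift, at one fixed dose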
ADAM10 inh: inhibitors of human ADAM10; recombinant ADAM10, EDANS/DABCYL FRET peptide cleavage, 3 h; inhibition, % at 7 µM; actives 0.62% (n = 370,000); AID 720582;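 active = inhibition above a per-campaign cutoff equal to the mean of compounds falling between control-based bounds plus 3 SD, cut at about 20% in these data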;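 note: 0% = DMSO wells while the 100% control is not disclosed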
KLK7 zymogen act: activators of human kallikrein-7 zymogen. purified proKLK7, EDANS-DABCYL substrate fluorescence; 100% is mature enzyme control, 0% vehicle. activation, % at 7 µM. actives 0.9% (n = 370,000);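 active = activation above the mean of all tested compounds plus 3 SD, computed per campaign excluding outliers beyond control limits, cut at about 13% in these data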
AHR activator: activates the human aryl hydrocarbon receptor; P35869; activation, % at 5 µM; AHR-responsive luciferase reporter cells, luminescence; actives 2.5% (n = 320,000); in the data active = activation above about 47%;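 note: 0% = vehicle wells and 100% = reference agonist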
Target sequence (P35869 whole entry, looked up): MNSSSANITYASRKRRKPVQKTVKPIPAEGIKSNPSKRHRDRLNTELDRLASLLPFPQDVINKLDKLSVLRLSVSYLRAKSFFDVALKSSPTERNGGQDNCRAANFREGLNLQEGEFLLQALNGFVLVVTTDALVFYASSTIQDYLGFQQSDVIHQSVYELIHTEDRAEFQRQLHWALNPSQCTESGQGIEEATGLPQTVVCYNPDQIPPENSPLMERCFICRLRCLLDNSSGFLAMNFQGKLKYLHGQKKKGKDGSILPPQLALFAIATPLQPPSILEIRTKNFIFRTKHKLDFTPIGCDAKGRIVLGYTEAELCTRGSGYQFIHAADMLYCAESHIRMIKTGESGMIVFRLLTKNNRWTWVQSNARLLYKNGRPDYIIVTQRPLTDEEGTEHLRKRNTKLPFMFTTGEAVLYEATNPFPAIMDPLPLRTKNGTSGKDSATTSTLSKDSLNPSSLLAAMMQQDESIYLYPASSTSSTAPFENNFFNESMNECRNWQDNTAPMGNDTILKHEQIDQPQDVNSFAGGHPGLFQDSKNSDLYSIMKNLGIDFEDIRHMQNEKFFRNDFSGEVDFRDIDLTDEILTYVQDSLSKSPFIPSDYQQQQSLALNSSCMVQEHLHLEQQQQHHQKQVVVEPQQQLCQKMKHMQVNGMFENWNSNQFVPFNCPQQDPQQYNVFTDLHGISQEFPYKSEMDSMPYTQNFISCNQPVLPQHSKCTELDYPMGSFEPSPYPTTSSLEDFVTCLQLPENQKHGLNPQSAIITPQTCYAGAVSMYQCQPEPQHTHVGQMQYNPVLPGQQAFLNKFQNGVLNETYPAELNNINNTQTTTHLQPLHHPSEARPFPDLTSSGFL
rCAG bind conf: r(CAG) RNA repeat binding, confirmation; shares compounds with rCAG binder; inhibition, % at 3 µM; actives 70% (n = 4,300); TO-PRO-1 dye displacement fluorescence;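 active = inhibition above a per-plate cutoff, the mean inhibition of sample wells plus 3 SD, cut at about 35% in these data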;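 note: loss of TO-PRO-1 fluorescence as compound displaces dye from 1x1 AA loop RNA; 0% = DMSO only wells and 100% = 100 µM mitoxantrone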
DNA CAG counter: counter-screen for rCAG RNA binders: DNA CAG dye complex inhibitors. shares compounds with rCAG binder. d(CAG) DNA oligo TO-PRO-1 dye displacement, fluorescence. inhibition, % at 3 µM. actives 94% (n = 4,300). AID 652068;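 active = inhibition above its plate's cutoff, the mean test-well inhibition plus 3 SD, cut at about 4.8% in these data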;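 note: 0% = DNA dye mix with DMSO and 100% = 100 µM mitoxantrone; hits displace the dye from DNA and so lower well fluorescence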
dCAG dye DR: disrupts DNA CAG TO-PRO-1 complex in dose response. shares compounds with rCAG binder. DNA CAG/GTC duplex TO-PRO-1 dye displacement fluorescence. IC50, µM. actives 20% (n = 250). AID 686960; in the data active = IC50 below about 10 µM
An asterisk follows results filed as active; i = inactive; / = no result given.

SMILES	ADAM17 inh	rCAG binder	GRIN3A LBD mod	ADAM10 inh	KLK7 zymogen act	AHR activator	rCAG bind conf	DNA CAG counter	others
CCn1c(SCC(=O)N/N=C/c2c[nH]c3ccccc23)nnc1-c1ccc(C(C)(C)C)cc1	5	1	0	14	1	14	/	/
CC(=O)Nc1cccc(C)c1	-4	0	3	-3	0	0	/	/
O=[N+]([O-])c1cccc(/C=N/N=C\c2ccccc2)c1	-5	-1	0	3	0	/	/	/
COc1cc(-c2nc(-c3ccccc3)c(-c3cc([N+](=O)[O-])ccc3C)[nH]2)cc(OC)c1OC	-3	3	-1	-1	0	15	/	/
Cc1ccc(S(=O)(=O)Nc2c(C(=O)O)[nH]c3ccccc23)cc1C	-3	46*	0	-1	1	18	34	11*
O=C(c1ccccc1Oc1ccccc1)N1CCC(Oc2cccnc2)CC1	-5	0	/	-4	0	/	/	/
O=C(O)CN1C(=O)/C(=C\c2cc(Br)ccc2OCc2ccc(F)cc2)SC1=S	2	81*	29*	6	1	2	89*	61*
COc1ccc(NC(=O)CSc2sc3c(O)cc(=O)[nH]c3c2C#N)c(OC)c1	-2	63*	-7	-11	-1	7	27	13*
O=C(Nc1ccc2c(c1)CCC2)c1ccc(Br)o1	2	1	-11	-2	0	24	/	/
COc1ccc(N(Cc2ccccc2)S(=O)(=O)c2cc(C(=O)O)ccc2Cl)cc1	4	53*	2	4	1	0	42*	8.9*
CCOC(=O)c1cc2c(ccc3ccccc32)oc1=O	i	6	-2	i	0	2	/	/
CC1CC(C)CN(c2oc(Cc3ccccc3)nc2C#N)C1 (stereo not given)	0	-2	-3	-6	0	8	/	/
Cc1ccc(OCC(=O)Nc2ccc(C(=O)Nc3ccccc3C(=O)O)cc2)cc1C	2	51*	/	-5	-1	/	80*	45*
COc1cc(/C=N/NC(=S)NCc2ccccc2)ccc1OCC#N	4	4	-9	6	-1	19	/	/
Cc1ccc(S(=O)(=O)N(C)[C@H]2C[C@H]3c4[nH]c5c(-c6ccccc6)cccc5c4CCN3C(=O)[C@H]2[C@H](C)O)cc1	-272	11	/	i	-34	/	/	/
O=C(NCc1ccco1)OC1CCC12CCC(c1ccccc1)CC2 (stereo not given)	8	/	/	17	/	/	/	/
CCOc1cc(/C=N/Nc2cccc(C(=O)O)c2)ccc1OC(=O)c1ccccc1	0	36*	-2	3	1	/	82*	51*
CCN(CC)C(=O)CC[C@H]1CC[C@]2(CCCN(C(=O)c3ccc4ccccc4n3)C2)O1	-3	-2	/	-4	0	/	/	/
CCCN1CCC(NC23CC4CC(CC(C4)C2)C3)CC1	/	/	/	/	/	-1	/	/
O=C(O)COc1ccc(/C=N/NC(=O)c2cn(-c3ccccc3)nc2-c2ccccc2)cc1	-2	43*	-1	3	0	3	35*	10*
COc1ccccc1/C=C/C(=O)Nc1ccc(S(=O)(=O)Nc2cc(C)on2)cc1	-6	53*	-10	-13	0	5	48*	12*
O=C1/C(=C\c2ccccn2)SC(=S)N1c1ccc(S(=O)(=O)Nc2nccs2)cc1	-2	65*	0	7	0	0	83*	52*
CCCC(C(=O)NNC(=O)c1cc(C)oc1C)c1ccccc1 (stereo not given)	0	2	-1	-8	0	6	/	/
CN(C)c1ccc(N=Nc2ccc(S(=O)(=O)O)cc2)c2ccccc12	1	77*	-1	12	0	2	59*	24*
CCN(Cc1ccccc1)S(=O)(=O)c1c(N)n(C)c(=O)n(C)c1=O	-1	52*	1	4	0	0	3	0
SMILES	ADAM17 inh	rCAG binder	GRIN3A LBD mod	ADAM10 inh	KLK7 zymogen act	AHR activator	rCAG bind conf	DNA CAG counter	others
CC(C)NC(=O)N[C@H]1C[C@@H]2O[C@H](CO)CC[C@@H]2O[C@@H]1CCc1ccc(-c2ccc(F)cc2)cc1	2	-1	/	1	0	/	/	/
CC(C)=C1C(=O)NN(c2ccc(C)c(Cl)c2)C1=O	5	94*	-4	11	1	-1	23	8.1*
COc1ccccc1NS(=O)(=O)c1cc(NC(=O)c2ccc3ccccc3n2)ccc1Cl	-1	1	-6	-13	0	7	/	/
Cc1cc(Br)ccc1SCC(=O)Nc1cccnc1	-8	0	1	-12	-1	5	/	/
Cc1ccc(-c2nc3ccc(Cl)cn3c2Cc2cccc(Cl)c2)cc1	-7	59*	/	-16	0	/	42*	10*
CN[C@H]1C[C@H]2c3[nH]c4c(-c5ccc6c(c5)OCO6)cccc4c3CCN2C(=O)[C@H]1[C@H](C)O	-37	1	/	-101	0	/	/	/
Cc1cc(C)c2sc(NNC(=O)c3ccc(S(=O)(=O)N4CCc5ccccc5C4)cc3)nc2c1	11*	48*	4	11	-1	14	59*	29*
CCC(C)CNC(=O)CN1C(=O)C2CCCCN2C(=O)c2ccccc21 (stereo not given)	-5	-1	/	-15	1	/	/	/
COc1ccccc1NC(=O)C1=C(C)NC(SCC(=O)Nc2ccc(C(=O)O)cc2)=C(C#N)C1c1cccs1 (stereo not given)	-4	46*	-2	7	1	4	39*	12*
O=C(CS(=O)(=O)c1ccccc1)CS(=O)(=O)c1ccccc1	2	53*	/	14	0	/	2	1
CCOC(=O)NC1(C(F)(F)F)C(=O)N(Cc2ccccc2)C2=C1C(=O)CC(C)(C)C2 (stereo not given)	0	-8	1	1	0	-1	/	/
COc1ccc(NC(=O)C2(C)CCN2CCOc2ccccc2)cc1OC (stereo not given)	0	-2	/	-4	0	/	/	/

From PubChem
